Experimental data: PubChem BioAssay (NCATS); active means well fitted activation curve with a large enough effect; inconclusive means small, poorly fitted or top-dose-only effect; inactive means no such curve, though single readings can be large or run the other way
Where “and” joins values, the source holds several entries; their conditions need not be identical. Identical values can stand only once.

molecular target: Cytochrome P450 3A4 (Homo sapiens) (UniProt P08684); assay: qHTS Assay for Activators of Cytochrome P450 3A4 (AID 885); details: recombinant CYP3A4, Luciferin-PPXE luminescence, 60 min; series mostly up to 57.1 µM; activity change, positive = activation: at the top concentration; further: nearly all actives have a fitted effect of over 65% in size
Sequence (P08684 whole entry, looked up): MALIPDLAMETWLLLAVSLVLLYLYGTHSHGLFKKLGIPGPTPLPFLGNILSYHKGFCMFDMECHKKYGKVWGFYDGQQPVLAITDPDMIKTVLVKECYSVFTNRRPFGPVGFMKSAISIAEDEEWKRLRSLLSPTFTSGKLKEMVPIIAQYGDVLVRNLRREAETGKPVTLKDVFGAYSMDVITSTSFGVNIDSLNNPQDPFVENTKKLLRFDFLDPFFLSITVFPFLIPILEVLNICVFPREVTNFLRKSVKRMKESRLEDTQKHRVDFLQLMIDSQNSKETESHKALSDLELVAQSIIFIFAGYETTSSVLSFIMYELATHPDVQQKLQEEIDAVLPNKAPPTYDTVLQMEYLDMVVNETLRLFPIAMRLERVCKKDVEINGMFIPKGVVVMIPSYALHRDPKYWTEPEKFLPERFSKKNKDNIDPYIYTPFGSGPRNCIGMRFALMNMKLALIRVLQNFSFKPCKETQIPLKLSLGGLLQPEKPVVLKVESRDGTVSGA
How it was run: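 Luminescent readout of luciferin formed from 25 uM Luciferin-PPXE (KM level) by 20 nM CYP3A4 in 200 mM KPO4, with 60 min NADPH-driven reaction at room temperature after 10 min compound exposure. Ketoconazole (57 uM) defined 100% inhibition.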

Activity change, positive = activation, inactive:
COC(=O)c1cccc(C23CC4(C2)[C@H](CN(CC2CCCCC2)[C@@H]4c2ccccc2)C3c2ccc(Cl)nc2)c1 (stereo not given in full) -68.2%
CCC1=C2CC[C@H]3C(=O)NC(=O)[C@H]3[C@H]2[C@@]2(Cc3ccccc3)C(=NCC3CC3)OC(=O)N2C1=O -88.7%
CCC1=C(OC(=O)N(CC)CC)N2C(=O)OC(=NCC(=O)OC)[C@]2(Cc2ccccc2)[C@H]2C1=CC[C@H]1C(=O)N(C)C(=O)[C@H]12 -94.1%
CCC1=C(OC(=O)N(CC)CC)N2C(=O)OC(=NCCOC)[C@]2(Cc2ccccc2)[C@H]2C1=CC[C@H]1C(=O)N(CC)C(=O)[C@H]12 -105%
COc1cccc([C@@H]2Oc3ccc(OC)cc3/C(=N/O[C@@H](C)CN3CCCc4nc(C)c(C)cc43)[C@@H]2O)c1 -92.2% [at 11.4 µM]
CCC1=C(OC(=O)N(CC)CC)N2C(=O)OC(=NCCc3c[nH]c4ccccc34)[C@]2(Cc2ccccc2)[C@H]2C1=CC[C@H]1C(=O)N(c3ccccc3)C(=O)[C@H]12 -106%
CCC1=C2CC[C@H]3C(=O)N(c4ccccc4)C(=O)[C@H]3[C@H]2[C@@]2(Cc3ccccc3)C(=NCc3ccccc3)OC(=O)N2C1=O -86.6%
O=C1C[C@@H](O)[C@@H](O)[C@H]2[C@@H]3C(=O)N(Cc4ccc5c(c4)OCO5)C(=O)[C@@H]3CC[C@H]12 -78.5% [at 11.4 µM] and -81.2% [at 11.4 µM]
CO[C@H]1COC(=O)[C@H](C)NC(=O)C/C=C\[C@@H](C)[C@@H](NS(=O)(=O)c2ccc(C)cc2)COC(=O)C/C=C\[C@@H]1C -80.3% [at 11.4 µM]
CCC1=C(OC(=O)N(CC)CC)N2C(=O)OC(=NCCc3c[nH]c4ccccc34)[C@]2(C)[C@H]2C1=CC[C@H]1C(=O)N(C)C(=O)[C@H]12 -92.2%
C/C(CCN1CCCCc2nc(C)c(C)cc21)=N\O[C@@H](C)c1cn([C@H](CO)Cc2ccccc2)nn1 -72.3% [at 11.4 µM] and -80.4% [at 11.4 µM]
CCC1=C2CC[C@H]3C(=O)N(C)C(=O)[C@H]3[C@H]2[C@@]2(Cc3ccccc3)C(=NCCOC)OC(=O)N2C1=O -88.3%
CCC1=C2CC[C@H]3C(=O)N(CC(=O)OC)C(=O)[C@H]3[C@H]2[C@@]2(Cc3ccccc3)C(=NCCOC)OC(=O)N2C1=O -69.5%
CCC1=C2CC[C@H]3C(=O)N(C)C(=O)[C@H]3[C@H]2[C@@]2(Cc3ccccc3)C(=NCCc3c[nH]c4ccccc34)OC(=O)N2C1=O -95.4%
CCC1=C2CC[C@H]3C(=O)N(CC)C(=O)[C@H]3[C@H]2[C@@]2(Cc3ccccc3)C(=NCCOC)OC(=O)N2C1=O -82.7%
CCC1=C(OC(=O)N(CC)CC)N2C(=O)OC(=NCC3CC3)[C@]2(Cc2ccccc2)[C@H]2C1=CC[C@H]1C(=O)N(C)C(=O)[C@H]12 -93.7%
COC(=O)[C@@H]1C[C@@H]2CC[C@@H](O)C[C@@H]2N1Cc1ccc(-c2ccccc2)cc1 -76.7%
COC(=O)C/C=C\[C@@H](C)[C@@H](/C=N\OCC[C@H]1C=C[C@H](OC(C)=O)[C@@H](COC(C)=O)O1)NS(=O)(=O)c1ccc(C)cc1 -95.4% [at 11.4 µM]
CC(=O)OCC1OC(c2ccc3c(c2)OCO3)C=CC1OC(C)=O (stereo not given) -75.4% [at 11.4 µM]
Cc1ccc(S(=O)(=O)N[C@@H]2COC(=O)C/C=C\[C@H](C)COC(=O)N[C@@H](C)C(=O)C/C=C\[C@H]2C)cc1 -86.3% [at 11.4 µM]
CCN1C(=O)[C@@H]2[C@H](C1=O)[C@@H]1C[C@H]3C(=O)N(CC)C(=O)[C@H]3[C@@H]3C1=C(C(=O)N1C(=O)O/C(=N\CC4CC4)[C@]31C)[C@@H]2C -61.8%
C=CC[C@@H]1C=C[C@H](O/N=C(\C)CCN2CCCCc3nc(C)c(C)cc32)[C@H](CO)O1 -81.7% [at 11.4 µM]
COc1cccc([C@H]2Oc3ccc(OC)cc3/C(=N\OC[C@@H](O)[C@@H]3O[C@@H]4OC(C)(C)O[C@@H]4[C@H]3O)[C@@H]2O)c1 -69.8% [at 11.4 µM]
N#Cc1ccc(C23CC4(C2)[C@H](CN(Cc2cccnc2)[C@@H]4c2ccccc2)C3c2ccccc2)cc1 (stereo not given in full) -115%
Cc1ccc(S(=O)(=O)N[C@H]2COC(=O)CC=C[C@@H](C)[C@H]3C=C[C@H](O)[C@@H](COC(=O)CC=C[C@H]2C)O3)cc1 -86.3% [at 11.4 µM]
